# FBW7 activator: human FBW7 E3 ligase activation, primary screen. Q969H0. AlphaScreen FBW7–phospho-cyclin E peptide binding, activator screen. normalized activity (activation), % at 26.1 µM. 0.13% of 650,000 active; in the data active means normalized activity above about 1.9%;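 further: purified mutant Fbw7 with reduced substrate affinity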
# MITF primary: inhibitors of human MITF; AlphaScreen MITF homodimerization, bead proximity signal; inhibition, % at 2.6 µM; 0.91% of 650,000 active; AID 1259374; in the data active means inhibition above about 50%;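 further: 0% = vehicle wells with protein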
# Target sequence (O75030 whole entry, looked up): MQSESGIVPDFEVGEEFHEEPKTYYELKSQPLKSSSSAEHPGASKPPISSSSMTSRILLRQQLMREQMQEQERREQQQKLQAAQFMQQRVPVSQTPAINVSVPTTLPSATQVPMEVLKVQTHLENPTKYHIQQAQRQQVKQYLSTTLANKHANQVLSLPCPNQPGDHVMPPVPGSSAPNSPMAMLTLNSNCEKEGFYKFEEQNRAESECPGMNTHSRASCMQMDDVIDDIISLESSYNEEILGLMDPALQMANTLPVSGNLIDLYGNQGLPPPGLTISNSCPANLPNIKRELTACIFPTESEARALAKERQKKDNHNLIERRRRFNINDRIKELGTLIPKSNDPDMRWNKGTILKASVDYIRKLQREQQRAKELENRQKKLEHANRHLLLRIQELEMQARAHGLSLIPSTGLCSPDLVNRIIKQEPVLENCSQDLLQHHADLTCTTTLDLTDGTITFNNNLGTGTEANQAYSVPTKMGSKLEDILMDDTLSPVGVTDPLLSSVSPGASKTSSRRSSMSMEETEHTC
# TEAD-YAP block: TEAD-YAP interaction inhibition. HEK-TIYL cells, TEAD-Gal4/YAP UAS-luciferase luminescence. inhibition, % at 9.12 µM. 1.4% of 640,000 active. AID 1259422; in the data active means inhibition above about 32%;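 further: 0% = median of test compound wells and 100% = reference inhibitor wells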
# GPR151 activ: human GPR151 activation. Q8TDV0. PathHunter beta-arrestin GPR151 cells, luminescence. activation, % at 11.2 µM. 1% of 650,000 active. AID 1508602; in the data active means activation above about 4.9%;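 further: 0% = median of compound wells and 100% = cells with positive control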
# GPR151 confirm: confirmation of human GPR151 activators. shares compounds with GPR151 activ. 6,700 tested, under 10 active. AID 1508609. GPR151 PathHunter beta-arrestin cells, luminescence, 90 min; % of EA-reagent control over plate median. activation, % at 11.2 µM;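 active means mean percent activation across replicates above the confirmation screen cutoff of 4.91%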
# GPR119 counter: GPR119 activation, counter-screen for GPR151 activators; AID 1508611; shares compounds with GPR151 activ; activation, % at 11.2 µM; GPR119 PathHunter beta-arrestin cells, luminescence, 90 min; 0 = compound-well median, 100 = enzyme-acceptor control; 0.3% of 6,700 active;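 active means mean percent activation in the counterscreen above 29.09%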;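 further: counterscreen on off-target GPR119 to flag nonselective hits from the GPR151 activator screen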
# The depositor's hits bear a star; / = no result shown. An excerpt weighted towards active compounds, which were near 3.4% of everything screened.
SMILES,FBW7 activator,MITF primary,TEAD-YAP block,GPR151 activ,GPR151 confirm,GPR119 counter
O=C1CCC(CCNCc2cccc(C(F)(F)F)c2)N1CCCn1ccnc1 (centres undefined),-0.1,-8.1,1.6,0.9,/,/
O=C(NC1CCS(=O)(=O)C1)c1ccc(F)cc1 (centres undefined),0.0,0.4,-3.8,0.4,/,/
O=[N+]([O-])c1ccc2c(c1)S(=O)(=O)N=C2Nc1cc(Cl)ccc1Cl,0.3,6.9,-3.5,0.3,/,/
COc1ccc(C(C)(C)C)cc1NC(=O)COC(=O)c1ccc([N+](=O)[O-])s1,0.1,24.5,-2.0,-1.2,/,/
Cc1ccc(N2CC(C(=O)Nc3ccccc3C(=O)NC(C)C)CC2=O)cc1 (centres undefined),0.3,-13.5,-4.2,6.3*,0.2,21.6
O=S(=O)(c1ccc(Cl)cc1)N(CCCN1CCOCC1)Cc1cccs1,-0.1,47.9,-15.6,5.8*,-0.2,6.1
COc1ccc(-c2noc(CNC(=O)Cc3ccc(OC)c(OC)c3)n2)cc1,0.8,6.3,7.5,5.1*,-1.0,-15.5
CC(=O)NS(=O)(=O)c1ccc(NC(=O)Nc2ccc(Cl)cc2)cc1,0.0,0.3,1.7,7.4*,-0.7,-3.3
CC(=O)N1CCc2cc(Br)cc(S(=O)(=O)N3CCCCC3)c21,0.0,15.4,-4.4,0.5,/,/
COc1ccc(NC(=O)Nc2c3c(nn2C(C)(C)C)CSC3)cc1,-0.1,-7.0,-6.0,5.5*,0.1,0.3
COc1ccc(C2Nc3c(OC)cccc3C3C=CCC32)cc1[N+](=O)[O-] (centres undefined),-0.2,14.8,1.1,-1.4,/,/
CCCCCOc1ccc(C(=O)Nc2c(C(N)=O)oc3ccccc23)cc1,0.0,6.2,1.3,4.9*,1.6,0.4
COc1ccc(OC)c(C2/C(=C(\O)c3ccc(C)cc3)C(=O)C(=O)N2c2nc3ccccc3s2)c1 (centres undefined),-0.1,-3.7,-9.5,-1.0,/,/
O=C(CCCC(=O)N/N=C/c1cccc([N+](=O)[O-])c1)N/N=C/c1cccc([N+](=O)[O-])c1,0.1,-8.4,6.1,14.1*,0.6,2.3
COc1ccccc1N1CCN(c2ncnc3c2cnn3-c2ccc(F)cc2)CC1,-0.2,1.1,9.2,-0.2,/,/
OCC1CCCCN1Cc1cccc(Cl)c1Cl (centres undefined),1.1,6.3,2.6,-1.3,/,/
CSc1ncc(Cl)c(C(=O)Nc2ccc(C)c(C)c2)n1,0.0,-3.4,-3.4,9.9*,-0.5,-7.6
CCOC(=O)C1CCCN(C(=O)c2cccc(-n3c(=S)[nH]c4cc(Cl)ccc4c3=O)c2)C1 (centres undefined),0.1,3.6,0.3,6.6*,0.7,9.5
CCC(C)C(=O)Nc1nnc(SCC(=O)NC2CCCC2)s1 (centres undefined),0.0,13.3,5.1,-0.1,/,/
CCC(CO)Nc1ccc2ncc(-c3cccc(Br)c3)n2n1 (centres undefined),0.1,-4.7,0.7,0.2,/,/
CC(C)c1cc(C(C)C)c(S(=O)(=O)NNC(=O)c2ccccc2)c(C(C)C)c1,0.2,1.1,2.2,-0.8,/,/
CCNc1nc(C)cc(NCc2ccccc2)n1,-0.1,4.7,-6.7,0.7,/,/
Cc1cc(NS(=O)(=O)c2ccc3c(c2)OCCN3C)ccc1Br,-0.1,3.8,4.6,9.0*,-0.4,-7.5
Cc1ccc(-c2cc(C(=O)Nc3nc4ccc(Br)cc4s3)c3ccccc3n2)s1,0.1,-2.0,6.7,-0.8,/,/
Cc1ccc(C)c(OCCOc2ccc(C=C3C(=O)NC(=O)NC3=O)cc2)c1,0.0,-6.0,9.7,1.9,/,/
SMILES,FBW7 activator,MITF primary,TEAD-YAP block,GPR151 activ,GPR151 confirm,GPR119 counter
Cc1ccc(OCCOc2ccc(/C=C3/C(=N)N4N=C(CC(C)C)SC4=NC3=O)cc2)cc1C,0.0,12.1,2.1,-1.0,/,/
COc1ccc(Cl)cc1NS(=O)(=O)c1cc2c3c(c1)CC(=O)N3CCC2,0.0,5.0,0.6,1.4,/,/
Cc1ccc(C(=O)c2ccccc2)cc1[N+](=O)[O-],0.1,12.2,2.7,8.7*,-1.0,-0.8
COc1cccc(/C=N/NC(=O)C(C)Nc2ccc(C)cc2)c1O (centres undefined),-0.2,8.6,17.1,11.8*,0.7,1.1
COC(=O)c1ccccc1NC(=O)CN(c1cc(OC)ccc1OC)S(C)(=O)=O,-0.1,-6.1,-7.3,5.6*,-0.4,7.6
COc1cn(CC(=O)Nc2cc(C)cc(C)c2)c(CSc2nccc(C)n2)cc1=O,0.0,-1.2,1.2,14.7*,-0.6,-3.6
NS(=O)(=O)c1ccc(CCNC(=O)c2cccc(C#CC3(O)CCCCC3)c2)cc1,0.2,-9.4,-0.3,5.0*,0.6,-4.9
COc1ccc(NC(=O)CC(c2ccccc2)c2ccc(C)cc2O)cc1 (centres undefined),-0.1,-5.4,11.8,-0.2,/,/
O=C(CCN1c2ccccc2Sc2ccccc21)N1CCOCC1,-0.1,9.5,4.2,5.8*,-0.8,-0.8
Cc1ccc2occ(CN3CCC4(CC3)CC4C(=O)N3C[C@@H](C)O[C@@H](C)C3)c(=O)c2c1 (some centres undefined),-0.1,8.4,4.5,-0.3,/,/
CCOC(=O)CNC(=O)CSc1nnc(NC(=O)C(C)(C)C)s1,0.4,-1.2,10.4,5.2*,1.4,15.5
COc1ccc(CNC(=O)COc2ncnc3c(Cl)cc(Cl)cc23)cc1,0.0,9.6,6.8,6.9*,0.4,10.2
C/C(N)=C(/C#N)C(=O)COC(=O)c1ccc(COc2ccc3c(C)cc(=O)oc3c2)cc1,0.1,6.7,5.6,5.3*,-0.1,-0.5
O=C(NCCO)/C(=C/c1cccc([N+](=O)[O-])c1)NC(=O)c1cccc(Br)c1,0.1,3.9,0.3,0.8,/,/
CC(NS(=O)(=O)c1ccc(OCC(=O)Nc2ccccc2)c(Cl)c1)c1ccccc1 (centres undefined),0.2,-20.2,-2.7,6.1*,0.7,4.5
Cc1ccc(-c2cccc(CN3CCN(C)C(CCO)C3)c2)o1 (centres undefined),-0.1,6.0,0.1,8.8*,-0.9,-6.9
O=C(CCC(=O)N/N=C/c1cccc([N+](=O)[O-])c1)N/N=C/c1cccc([N+](=O)[O-])c1,0.1,-4.7,1.9,-0.8,/,/
COc1cccc(CNC(=O)CN(C)c2nnc(N3CCCC3=O)s2)c1OC,0.3,-0.2,-2.2,5.3*,-0.5,-4.6
Cc1ccc2c(c1)CN(CCC(=O)NCc1ccccc1C)CC(C)O2 (centres undefined),-0.1,5.7,-4.6,0.5,/,/
CC1Cc2cc(S(=O)(=O)CCC(=O)Nc3ccccc3Cl)ccc2N1C(=O)C1CC1 (centres undefined),0.0,1.9,13.9,5.2*,0.5,1.0
COc1ccc(-c2nc(-c3cccc(OC)c3OC)[nH]c2-c2ccccc2)cc1OC,0.0,13.6,-4.2,-1.4,/,/
Nc1ccc2nc(-c3ccc(N=Cc4cc([N+](=O)[O-])cc([N+](=O)[O-])c4O)cc3)[nH]c2c1,-0.1,1.5,1.6,7.0*,-0.1,3.2
Cc1ccc(S(=O)(=O)N2C(=O)CCC2C(=O)O/N=C(\N)c2cccnc2)cc1 (centres undefined),0.0,3.3,1.8,5.2*,1.2,7.0
CCOC(=O)c1c(NC(=O)CSc2nnc(CNC(=O)c3ccc(OC)cc3)n2Cc2ccccc2)sc2c1CCCC2,0.1,4.1,5.3,0.2,/,/
